Screening results as filed in PubChem BioAssay.
This is a sample that favours compounds with a hit; in the whole collection about 19% have one here.
RORg inh: inhibitors of mouse ROR gamma transcriptional activity; Potency, µM (highest dose often 53.6 µM), inactives show at the highest dose activity change, negative = inhibition, actives largely listed as inhibitors; Drosophila S2 Gal4-RORgamma UAS-luciferase reporter, 20 h; hit rate 5.4% among 310,000; P51450; also: nearly all actives have a fitted effect of over 60% in size
Target sequence (P51450 whole entry, looked up, the tested form may be a part): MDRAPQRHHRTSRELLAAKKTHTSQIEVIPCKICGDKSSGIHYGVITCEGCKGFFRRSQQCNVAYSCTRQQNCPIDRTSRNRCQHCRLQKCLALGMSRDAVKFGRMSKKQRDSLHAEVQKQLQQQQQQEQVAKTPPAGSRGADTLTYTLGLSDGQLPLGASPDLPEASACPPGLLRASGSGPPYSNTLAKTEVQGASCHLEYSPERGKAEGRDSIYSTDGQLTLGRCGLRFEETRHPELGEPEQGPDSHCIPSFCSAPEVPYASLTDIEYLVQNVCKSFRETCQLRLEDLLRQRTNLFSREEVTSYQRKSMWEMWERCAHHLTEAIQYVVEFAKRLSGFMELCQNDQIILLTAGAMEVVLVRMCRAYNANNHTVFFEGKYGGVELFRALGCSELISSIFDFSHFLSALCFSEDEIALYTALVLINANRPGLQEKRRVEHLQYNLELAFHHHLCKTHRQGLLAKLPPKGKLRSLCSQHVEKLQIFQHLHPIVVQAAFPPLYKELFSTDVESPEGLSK
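In this cell-based reporter format, copper sulfate (700 uM final) drives Gal4–ROR gamma fusion expression from a metallothionein promoter in Drosophila Schneider cells; compounds preincubated 1 hr, reporter read after 20 hr at ambient temperature.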
DT40 TDP1 no CPT: qHTS for Inhibitors of human tyrosyl-DNA phosphodiesterase 1 (TDP1): qHTS in cells in absence of CPT; hit rate 15% among 420,000; AID 686978, 2013; DT40 Tdp1-/- hTDP1 cells, no CPT, ATP luminescence, 48 h; Potency, µM (titrated, usually from 46.2 µM), for the others: at the highest dose activity change, negative = growth inhibition, hits mostly inhibitors; also: nearly all actives have a fitted effect of over 55% in size
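Luminescent ATP content (CellTiter-Glo) served as the growth readout. Knockout chicken DT40 cells expressing human TDP1 were exposed to compounds without camptothecin for a minimum 48 hr at 37 °C.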
VP16 counter: counter-screen for ROR gamma inhibitors: Gal4-VP16 reporter | Drosophila S2 Gal4-VP16 UAS-luciferase, luminescence, 20 h | Potency, µM (highest dose often 53.6 µM), for the others: at the highest dose activity, negative = inhibition, actives largely listed as inhibitors | hit rate 3.5% among 310,000 | AID 2546;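 also: Gal4-VP16 expression switched on by copper sulfate through the metallothionein promoter; nearly all actives have a fitted effect of over 50% in size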
DT40 TDP1 CPT: DT40-hTDP1 cell growth loss with CPT | chicken DT40 Tdp1-/-;hTDP1 cells + 20 nM CPT, ATP luminescence, 48 h | Potency, µM (top dose mostly 46.2 µM), inactives show at the highest dose activity change, negative = growth inhibition, actives largely listed as inhibitors | hit rate 12% among 420,000 | AID 686979; also: nearly all actives have a fitted effect of over 55% in size
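Chicken DT40 Tdp1-/- cells stably complemented with human TDP1 were seeded at 400 cells/well in medium containing 20 nM camptothecin, exposed to pin-transferred compounds, and grown at 37 °C for at least 48 hr. Viability was read as ATP luminescence.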
TDP1 inh: blocks human tyrosyl-DNA phosphodiesterase 1. Q9NUW8. recombinant TDP1, AlphaScreen DNA substrate cleavage. hit rate 0.28% among 350,000. Potency, µM (titrated, usually from 130 µM), inactives show at the highest dose activity change, negative = inhibition, hits mostly inhibitors; also: nearly all actives have a fitted effect of over 40% in size
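Signal: AlphaScreen proximity between streptavidin donor and anti-FITC acceptor beads on intact substrate. Reaction: Tdp1 1 nM, substrate 15 nM final, 5 min RT after 15 min compound preincubation.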
* = called active by the depositor; ? = inconclusive; . = no result shown; [ ] = another dose, or the depositor's remark. Calls follow the shape of the dose curve; as a rule, active = well fitted curve in the direction sought with a large enough effect; inconclusive = small, poorly fitted or top-dose-only effect, or another doubt; inactive = no such curve, though single readings can be large; an effect the other way counts as inactive or inconclusive. % is scaled to controls: 0 for no effect and ±100 for the full control effect; potency is read from the fitted curve at half-maximal effect.

SMILES	RORg inh	DT40 TDP1 no CPT	VP16 counter	DT40 TDP1 CPT	TDP1 inh
Cn1c(=O)c2c(nc(N3CCN(c4ccccc4)CC3)n2CCCc2ccccc2)n(C)c1=O	19.5%	6.51µM*	2.9%	8.2µM*	6.2%
CC(C)CNC(=S)NC(=O)c1ccc(Cl)cc1Cl	7.08µM*	?	5.62µM*	13µM*	0.0%
COc1ccc(OC)c(NC(=O)COC(=O)c2n[nH]c3ccccc23)c1	.	16.4µM*	.	20.6µM*	5.3%
O=C(c1ccc(Cl)c(Cl)c1)N1CCC(=O)N(C(CO)Cc2ccccc2)CC1 (configuration not stated)	.	-26.5%	.	?	.
CC(Cl)=CCn1c(NCCc2ccccc2)nc2c1c(=O)n(C)c(=O)n2C	.	1.46µM*	.	1.46µM*	.
O=C(NNc1nc(=O)c2cccnc2s1)c1ccccc1O	0.0501µM*	0.0164µM*	-89.6%	0.0052µM*	9.2%
COCC(C)n1c(C)cc(C(=O)COc2ccc(S(=O)(=O)N3CCOCC3)cc2Cl)c1C (configuration not stated)	0.7%	?	-6.5%	20.6µM*	11.6%
COc1ccc(NC(=O)c2cccc(S(=O)(=O)Nc3ccc(Br)cc3)c2)cn1	?	23.1µM*	?	?	5.6%
COC(=O)c1ccc(C2SCC(=O)N2Cc2ccccc2)cc1 (configuration not stated)	-17.2%	?	1.7%	-5.3%	.
COc1ccccc1OCCNC(=O)Nc1cc(F)c(F)cc1Cl	39.8%	-22.1%	-6.7%	0.1%	2.9%
COc1ccc(C(=O)CC(=O)C(=O)Nc2ccc(Cl)cc2)cc1	7.08µM*	20.6µM*	12.6µM*	?	.
CCN(CC(=O)N1CCC(C)CC1)S(=O)(=O)c1ccc(C)cc1	-16.2%	?	-16.9%	?	4.6%
COc1cc(/C=N/NC(=O)c2cc(-c3ccccc3)nc3ccccc23)cc(OC)c1O	-13.4%	?	0.2%	?	.
Cn1c(=O)[nH]c2cc(-c3noc(-c4ccc(C#N)cc4)n3)ccc21	.	-0.8%	.	-3.1%	7.7%
CCCCC[C@H](O)/C=C\[C@@H]1[C@H](O)CC(=O)[C@@H]1CCCCCCC(=O)O	14.2%[2.98 µM]	.	-8.8%[17 µM]	.	4.8%[56.1 µM]
Cc1ccc(S(=O)(=O)Cn2nnnc2C(C(C)C)N2CCC(O)CC2)cc1 (configuration not stated)	-15.3%	-14.1%	-4.2%	-4.9%	.
NNC(=O)c1nnn(-c2nonc2N)c1CN1CCc2ccccc2C1	-27.1%	-12.8%	5.9%	1.3%	6.5%
COc1cc2ncc(C(=O)c3ccccc3)c(N3CCN(Cc4ccccc4)CC3)c2cc1OC	39.8%	18.4µM*	-4.6%	?	.
COc1ccc2c(c1)c1c(c(=O)n(-c3ccccc3C)c(=O)n1Cc1ccccc1C)n2C	.	-11.3%	.	0.9%	8.5%
CN[C@H]1CCc2cc(OC)c(OC)c(OC)c2-c2ccc(OC)c(=O)cc21	.	0.13µM*	.	0.0206µM*	.
CN(CCNC(=O)C1CCN(S(=O)(=O)c2cnc[nH]2)CC1)Cc1ccccc1	-11.7%	-7.5%	-5.3%	20.3%	3.1%
CN(C)Cc1nc2ccccc2c(=O)n1Cc1nc(-c2cc3ccccc3o2)cs1	-39.1%	18.4µM*	8.2%	?	9.8%
CCc1ccccc1NC(=O)c1cccc(Oc2ccc([N+](=O)[O-])cc2Cl)c1	87.5%	?	-10.0%	?	5.5%
COc1ccc(C(=O)CC(Nc2ccc([N+](=O)[O-])cc2)c2ccc(Cl)cc2)cc1 (configuration not stated)	?	18.4µM*	2.7%[0.365 µM]	?	0.0%
CCN(CC)CCNC(=O)c1ccc(NC(=O)c2cccc(S(=O)(=O)N3CCc4ccccc43)c2)cc1	.	?	.	?	-5.0%
Cn1c(=O)c2c(nc(NCc3ccco3)n2Cc2ccccc2Cl)n(C)c1=O	-35.0%	2.06µM*	4.47µM*	4.11µM*	7.0%
O=S(=O)(c1ccc(NC(=S)NN=C2CCCCC2)cc1)N1CCOCC1	8.91µM*	-12.9%	?	6.7%	4.9%
